# Screening data as filed in PubChem BioAssay.
# This is a sample that favours compounds with a hit; in the whole collection about 28% have one here.
# CYP2C9 activ – activators of human CYP2C9. recombinant CYP2C9, luciferin-H conversion, luminescence; stronger effect = higher value; factor 1 = untreated enzyme, 0 = blocked. activation factor at 5 µM. hit rate 1.4% among 96,000;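 active = activation factor of 2 or more for CYP2C9 at a 5 µM dose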;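 also: 0 = sulfaphenazole-blocked wells and 1 = vehicle-only wells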
# Target sequence (P11712 whole entry, looked up): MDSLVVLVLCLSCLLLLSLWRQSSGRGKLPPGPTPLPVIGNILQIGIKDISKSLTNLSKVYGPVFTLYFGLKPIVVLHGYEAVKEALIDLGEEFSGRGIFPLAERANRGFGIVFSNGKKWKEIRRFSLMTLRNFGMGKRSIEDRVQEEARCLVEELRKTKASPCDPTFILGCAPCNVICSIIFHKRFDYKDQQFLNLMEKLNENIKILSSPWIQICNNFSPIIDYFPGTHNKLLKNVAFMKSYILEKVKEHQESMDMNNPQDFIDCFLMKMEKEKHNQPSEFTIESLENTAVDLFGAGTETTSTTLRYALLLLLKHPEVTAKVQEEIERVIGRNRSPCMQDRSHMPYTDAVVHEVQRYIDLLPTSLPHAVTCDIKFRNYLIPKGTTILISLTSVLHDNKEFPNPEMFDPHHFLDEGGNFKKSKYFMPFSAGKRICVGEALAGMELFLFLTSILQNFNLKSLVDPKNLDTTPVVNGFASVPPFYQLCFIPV
# CYP2C19 inh – inhibitors of human CYP2C19. P33261. CYP2C19 Supersomes, luciferin-H EGE luminescence, 30 min. inhibition, % at 5 µM. hit rate 21% among 96,000;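 active = CYP2C19 inhibition above a set limit at 5 µM in the primary screen, cut at about 50% in these data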;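 also: plate controls were negative control wells for no effect and 2.5 mM tranylcypromine positive control for full effect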
# CYP2C9 inh – human CYP2C9 inhibition | CYP2C9 Supersomes, luciferin-H conversion, luminescence | inhibition, % at 5 µM | hit rate 20% among 96,000 | AID 777;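 active = blocking of liver enzyme CYP2C9 beyond about 50% at 5 µM, limit read from the data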
# Plk1 PBD FP – blocks phosphopeptide binding to human Plk1 polo box domain; Plk1 PBD phosphopeptide binding, fluorescence polarization; hit rate 0.13% among 97,000; P53350; inhibition, %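 (tested at about 20 µM)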; in the data active = inhibition above about 34%, passing the limit was not always enough
# CYP2C19 act – cytochrome P450 2C19 (human) activation; 96,000 tested, under 10 active; recombinant CYP2C19, luciferin-H EGE luminescence; stronger effect = higher value; 0 = fully inhibited enzyme, 1 = untreated enzyme; activation factor at 5 µM; P33261;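 active = activation factor of at least 2 at 5 µM in the primary screen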;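 also: 0 = wells with 2.5 mM tranylcypromine and 1 = vehicle-only wells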
# PLK1 kinase inh – PLK1 (human) kinase inhibition; P53350; recombinant PLK1 kinase, TR-FRET peptide phosphorylation; inhibition, % at 10 µM; hit rate 0.53% among 97,000;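 active = inhibition of 50% or more in the single-concentration screen; inactive = inhibition below 50%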;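 also: 0% = DMSO max control and 100% = H-89 dihydrochloride min control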
# Starred values were filed as active, the others as inactive; · = not tested or not shown.
SMILES,CYP2C9 activ,CYP2C19 inh,CYP2C9 inh,Plk1 PBD FP,CYP2C19 act,PLK1 kinase inh
COc1ccc(S(=O)(=O)n2ccc(C)n2)cc1C,2.4*,50*,-135,20,0.5,4
COc1ccc(C(=O)CSc2nnc(-c3ccccn3)n2Cc2ccco2)cc1,0.3,29,66*,-25,0.7,-2
O=C1/C(=C/c2cccnc2)Oc2cc(OS(=O)(=O)c3ccccc3)ccc21,0.4,35,56*,11,0.7,-1
CCOC(=O)C1=C(N)OC2=C(C(=O)CC(C)(C)C2)C1c1ccoc1 (stereo not given),0.3,64*,67*,0,0.4,-14
CC(=O)c1cccc(Nc2nc(=O)c3cccnc3s2)c1,0.2,74*,78*,23,0.3,-2
Cc1ccc2nc3c(cc(C#N)c(=N)n3CC3CCCO3)c(=O)n2c1 (stereo not given),0.9,2,5,·,1,·
Cc1csc(SCC(=O)Nc2ncc(Cl)c(C)c2Cl)n1,0.8,38,17,-4,0.6,-7
Cc1ccc(NC(=O)N2CCC(NC(=O)C(C)(C)C)CC2)cc1,1,6,4,-16,0.9,-7
COc1cccc(/C=N/n2c(N)nc3ccccc32)c1OC,0.8,31,19,0,0.7,3
O=C(NC1CCS(=O)(=O)C1)C1CCCCN1S(=O)(=O)c1ccc(Cl)cc1 (stereo not given),0.1,21,91*,-25,0.8,-3
COc1cccc(C2=CC(c3ccccc3)n3ncnc3N2)c1 (stereo not given),0.4,55*,55*,-5,0.5,-5
COC(=O)c1ccc(S(=O)(=O)NCc2cccc(OC)c2)n1C,0.7,60*,28,-1,0.4,-8
O=C(OCc1nnc(-c2ccccc2)o1)C1CCN(S(=O)(=O)c2cccs2)CC1,0.2,38,79*,25,0.6,-4
Cc1ccccc1NC(=O)c1sc2nc3c(c(-c4ccco4)c2c1N)CCCC3,0.4,46,64*,8,0.5,-8
COc1ccc(CC(=O)NC(=S)Nc2ccc(S(=O)(=O)NC(C)(C)C)cc2)cc1,0.6,16,43,-7,0.8,-2
CN(C)S(=O)(=O)c1cccc(C(=O)OCC(=O)NCc2ccccc2)c1,1,-7,3,-7,1.1,8
CC(=O)c1ccc(NC(=O)c2cnn3ccccc23)cc1,1,11,-3,14,0.9,-12
CC(=O)Nc1nonc1-c1nc2ccccc2n1CC1CC1,0.6,19,40,11,0.8,-7
CC(=O)C1=C(O)C(=O)N(c2nccs2)C1c1ccc(Br)cc1 (stereo not given),0.4,15,57*,10,0.9,-12
CCOC(=O)c1oc2ccccc2c1N,0.8,87*,19,-13,0.1,-11
CSCCC1C(C#N)=C(N)Oc2n[nH]c(-c3cccs3)c21 (stereo not given),0.4,37,55*,3,0.6,-14
CC(C)C12CN3CC(C(C)C)(CN(C1)C31C(=O)Nc3ccccc31)C2=O (stereo not given),1.1,-16,-14,-12,1.2,-2
Cn1c(=O)c2c(nc(-n3ccnc3)n2Cc2ccc(Cl)cc2Cl)n(C)c1=O,0.2,60*,80*,-12,0.4,7
CCC(=O)N(Cc1cc2cc(OC)ccc2[nH]c1=O)c1cccc(C)c1,1.1,-10,-6,-8,1.1,-7
O=C1c2ccccc2C(=O)N1CC(O)Cn1nnc2ccccc21 (stereo not given),0.7,59*,34,2,0.4,-3
SMILES,CYP2C9 activ,CYP2C19 inh,CYP2C9 inh,Plk1 PBD FP,CYP2C19 act,PLK1 kinase inh
c1ccc2c(c1)oc1c(Nc3ccc4c(c3)OCCO4)ncnc12,1.1,20,-6,35,0.8,-11
CCCCN(C(=O)CNC(=O)c1ccco1)C(C(=O)NC1CCCC1)c1ccc(OC)cc1 (stereo not given),0.9,39,12,5,0.6,0
CC1=C(C(=O)OCC(C)C)C(c2ccc(F)cc2)NC(=O)N1 (stereo not given),0.7,90*,29,-16,0.1,1
CCCCOc1[nH]c2nc(-c3ccco3)n(Cc3ccco3)c(=N)c2c1C#N,0.2,61*,81*,6,0.4,-12
CCc1ccc(NC(=O)CNC(=O)c2cn(-c3ccccc3OC)c(=O)c3ccccc23)cc1,0,98*,99*,-4,0,-12
COc1ccc(C(=O)N2CCCC(c3nc(-c4ccc(OC)c(OC)c4)no3)C2)c(OC)c1 (stereo not given),0.4,40,61*,17,0.6,-4
Cc1ccsc1/C=N/NC(=O)c1sccc1C,0.9,10,9,9,0.9,-13
O=C1N(CC(=O)N2CCc3ccccc32)CCN1Cc1ccc(Cl)cc1,2.3*,19,-134,-4,0.8,-13
O=C(c1ccccc1)N(Cc1ccccc1)c1ccccn1,0.7,57*,33,-8,0.4,-2
CS(=O)(=O)Nc1ccc(C(=O)N2CCN(c3ccccc3)CC2)cc1,1,-8,2,3,1.1,-2
Cc1ccc(C)c(C(=O)n2cnnc2N)c1,1.2,-7,-20,8,1.1,54*
COc1ccc(S(=O)(=O)N2CCCC(C(=O)O)C2)cc1Cl (stereo not given),1.1,0,-7,11,1,-5
O=C(c1cccc(Cl)c1)N1CCN(Cc2ccccc2F)CC1,0.2,97*,79*,-8,0,-2
Cc1occc1-c1nnc(SCC(N)=O)n1Cc1ccccc1,1,11,2,26,0.9,-14
Cc1nn(C(C)(C)C)c(OC(=O)c2ccc3c(c2)OCO3)c1S(=O)(=O)c1ccccc1,0.2,62*,83*,1,0.4,-3
Cc1nn(CC#N)c(=O)n1-c1ccc(F)cc1,1,2,0,5,1,-11
CCCCCOC(=O)c1ccc(NC(=O)c2ccco2)cc1,0.1,80*,94*,-1,0.2,-13
c1ccc(-c2noc(C34CC5CC(CC(C5)C3)C4)n2)nc1,1,-9,0,-4,1.1,-15
Cc1cc(C)cc(N2C(=O)CC(n3nc(C)cc3C)C2=O)c1 (stereo not given),0.9,39,12,11,0.6,-14
Cc1ccc(NS(=O)(=O)c2cc(C(=O)N3CCN(C)CC3)ccc2C)cc1,0.8,10,21,10,0.9,-10
CCCCc1cc2c(c(NC(=O)CC)n1)c(=O)oc1ccccc12,0.9,10,15,-6,0.9,2
Cc1ccc(C)c2[nH]c(=O)c(CN(CCN3CCOCC3)Cc3nnnn3CC3CCCO3)cc12 (stereo not given),1.1,-6,-14,10,1.1,-4
